The full list was thinned out, with hits kept by preference.
RE007 growth inh: less growth of the S. pombe RE007 Vpr strain; S. pombe RE007 Vpr strain, BacTiter-Glo ATP luminescence, 24 h; Potency, µM (titrated, usually from 92.2 µM), for the others: at the top dose activity change, negative = less growth, usual class: inhibitors; hit rate 0.21% among 360,000; active means well fitted falling curve with a large enough effect; inconclusive means small, poorly fitted or top-dose-only effect; inactive means no such curve, though single readings can be large or run the other way; further: potency means the concentration at half of the fitted maximal effect; on the % scale 0 is the no-effect control and ±100 the full control effect; nearly all actives have a fitted effect of over 50% in size
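Fission yeast strain RE007, carrying one chromosomally integrated HIV-1 vpr copy, was seeded at OD 0.01 in PMG+AL medium with 23 nL pinned compound. After 24 h at 30 °C and 99% humidity, viability was read by BacTiter-Glo luminescence.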
FBPA Giardia inh: Giardia lamblia aldolase inhibition; purified Giardia FBPA; Potency, µM (highest dose often 59.6 µM), for the others: at the highest dose activity, negative = inhibition, usual class: inhibitors; hit rate 0.71% among 290,000; further: potency means the concentration at half of the fitted maximal effect; on the % scale 0 is the no-effect control and ±100 the full control effect; nearly all actives have a fitted effect of over 55% in size
Target sequence (A8B2U2 whole entry, looked up): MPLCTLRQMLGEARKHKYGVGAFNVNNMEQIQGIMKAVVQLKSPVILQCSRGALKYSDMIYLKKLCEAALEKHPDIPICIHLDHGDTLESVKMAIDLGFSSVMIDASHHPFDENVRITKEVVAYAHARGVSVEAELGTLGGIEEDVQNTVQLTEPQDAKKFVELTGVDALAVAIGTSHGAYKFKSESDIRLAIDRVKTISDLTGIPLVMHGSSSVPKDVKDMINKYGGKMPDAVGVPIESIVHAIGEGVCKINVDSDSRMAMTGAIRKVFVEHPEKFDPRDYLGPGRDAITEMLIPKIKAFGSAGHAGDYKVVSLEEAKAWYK
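Giardia FBPA (40 nM reagent) was preincubated 10 min at RT with compound (up to 57.5 uM final), then substrate plus GAPDH/TPI/NAD/arsenate coupling system with diaphorase/resazurin was added; resorufin fluorescence (525/598 nm) was read after 20 min.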
Tb PYK inh: T. brucei pyruvate kinase inhibition | TbPYK enzyme, Kinase-Glo Plus ATP luminescence, 45 min | Potency, µM (doses to about 76.8 µM), without a hit: at the top dose activity, negative = inhibition, usual class: inhibitors | hit rate 0.12% among 410,000; further: potency means the concentration at half of the fitted maximal effect; on the % scale 0 is the no-effect control and ±100 the full control effect; nearly all actives have a fitted effect of over 50% in size
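Luminescence from Kinase-Glo Plus, added after a 45-minute room-temperature reaction, served as the end-point read-out. The enzyme and substrate were preincubated with compound before ADP (130 uM final) initiated turnover. Concentration-effect curves came from normalized qHTS data.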
Shiga inhibitor: Shiga toxin inhibition; Vero cells, Shiga toxin protein synthesis inhibition reporter; inhibition, % at 38.7 µM; hit rate 9.2% among 290,000; in the data active means inhibition mostly above about 28%, no sharp cut-off; inactive means mostly below about 43%; further: 0% is about no effect
Cycloheximide cs: counter-screen hit for Shiga toxin inhibitors, cycloheximide. cell reporter, cycloheximide protein synthesis inhibition counterscreen. max response, %. hit rate 12% among 300,000; in the data active means max response mostly above about 13%, no sharp cut-off; inactive means mostly below about 14%; further: read at 38.3 µM for the half of the compounds with a filed dose; 0% is about no effect
LmPK inhibitor: inhibitors of Leishmania mexicana pyruvate kinase; purified LmPK, Kinase-Glo ATP luminescence, 1 h; AID 1721; Potency, µM (series often up to 57.5 µM), for inactives: top-dose activity change, negative = inhibition, actives largely listed as inhibitors; hit rate 0.37% among 290,000; Q27686; further: potency means the concentration at half of the fitted maximal effect; on the % scale 0 is the no-effect control and ±100 the full control effect
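In 50 mM imidazole pH 7.2 with 7 mM MgCl2, LmPK (0.1 nM) turned over PEP (0.5 mM) and ADP (0.1 mM) for 1 h at room temperature. Luciferase read-out of ATP.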
* = called active by the depositor; u = inconclusive; x = not tested or not shown; + = active, no number; [ ] = dose if it differs, or a comment. Unless noted, the call rests on the fitted dose curve; in most records, active means well fitted curve in the direction sought with a large enough effect; inconclusive means small, poorly fitted or top-dose-only effect, or another doubt; inactive means no such curve, though single readings can be large; an effect the other way counts as inactive or inconclusive.

SMILES	RE007 growth inh	FBPA Giardia inh	Tb PYK inh	Shiga inhibitor	Cycloheximide cs	LmPK inhibitor
Cc1ccc(-n2nc(C(=O)NC(C)C)c(=O)n(C)c2=O)cc1	x	x	0%	x	x	x
Cc1cc(C)n(C(=O)CSc2nc3ccccc3o2)n1	7%	16%	5%	12	18*	-1%
CC(C)OC(=O)CSc1nnc2c3ccccc3n(C)c2n1	2%	-3%	-6%	-2	-2	-1%
COC(=O)c1ccc(-c2ccc(/C=N/N3C(=O)C4C5C=CC(C6CC56)C4C3=O)o2)cc1 (configuration not stated)	-11%	-18%	-14%	132*	75*	-4%
CCCCOCCCNC(=O)C[C@@H]1C[C@@]2(C(=O)OC)CC(C)(C)CC=C2N(Cc2cccc3ccccc23)C1=O	0%	x	x	x	x	x
CCCOC(=O)c1c(-c2ccccc2)c(-c2ccccc2)nn(C)c1=O	x	x	-2%	x	x	x
Cc1ccc(NC(=O)c2ccc(OC(=O)CCN3C(=O)c4ccccc4C3=O)cc2)cc1	-11%	-3%	11%	72*	37*	1%
[Cl][In]([Cl])[Cl]	x	x	-6%	x	x	x
CC(C)Cn1c(C23CC4CC(CC(C4)C2)C3)n[nH]c1=S	-11%	24%	u	-1	1	25µM*
O=C1c2ccccc2C(Nc2ccc3c(c2)OCO3)N1Cc1ccco1 (configuration not stated)	4%	-22%	u	21*	10	3%
CCOC(=O)c1cn2nc(Oc3ccc(C(=O)OC)cc3)ccc2n1	1%	10%	1%	-1	1	-2%
CC1(C)Cc2c(sc(NC(=S)NC(=O)c3ccccc3)c2C(=O)O)CO1	8%	-6%	2%	3	2	2%
COc1cc2c(cc1NC(=O)C1CCCO1)oc1ccccc12 (configuration not stated)	-30%	-10%	1%	134*	50*	-5%
COc1cccc(-c2ccc(-c3noc(-c4cccs4)n3)c(OC)n2)c1	7%	-5%	-3%	-24	-4	0%
CN1CCC(C2(O)c3ccccc3CCc3ccccc32)CC1	5%	-9%	10%	58*	34*	-1%
O=C1c2ccccc2C(O)(c2ccccc2)N1c1ccc([N+](=O)[O-])cc1Cl (configuration not stated)	32%	x	0%	x	x	x
O=C(Nc1cccc(F)c1)c1ccc2oc(=O)n(Cc3ccccc3)c2c1	x	x	-4%	x	x	x
O=C(N/N=C/c1c(-c2ccccc2)[nH]c2ccccc12)c1cccnc1	-4%	-3%	2%	65*	27*	-1%
COc1ccc(CNc2ccc3c(c2)nc(C)n3C)cc1	-17%	-20%	-17%	60*	25*	2%
Cc1cc(C)n(-c2nc(NCc3cccnc3)c3c4c(sc3n2)COC(C)(C)C4)n1	12%	10%	-3%	40	22*	15%
O=C(CSc1ccc([N+](=O)[O-])cn1)Nc1cc(C(F)(F)F)ccc1N1CCOCC1	34%	x	1%	8	-3	0%
O=C(O)Cc1ccc(NC(=O)Nc2ccc3c(c2)OCO3)cc1	-5%	2%	1%	47*	35*	0%
O=c1c2sccc2nc(SCc2cc(=O)n3cc(Cl)ccc3n2)n1Cc1ccccn1	40%	-11%	4%	82*	41*	-3%
COc1ccc(/C=N/N2C(=O)c3ccccc3C2=O)cc1	15%	7%	7%	33*	18	-20%
O=C1CCCN=C(Nc2ccc(F)c(Cl)c2)S1	-10%	1%	-9%	54*	12	-7%
SMILES	RE007 growth inh	FBPA Giardia inh	Tb PYK inh	Shiga inhibitor	Cycloheximide cs	LmPK inhibitor
C=CC1=C(C(=O)O)N2C(=O)[C@@H](NC(=O)C(N=O)c3csc(N)n3)[C@H]2SC1 (some centres not stated)	x	16µM*	-7%	-4	3	x
Cc1ccc(/C(N)=N/OC(=O)c2ccc(C)cc2Cl)cc1	u	-9%	-10%	26*	80*	-8%
CC(C)(C)OC(=O)NCCCCCO	3%	5%	-3%	27*	27*	x
Cc1c(C(=O)O)cnc2cc(-c3ccc(Cl)cc3)nn12	-10%	7%	1%	30	16*	-23%
O=c1[nH]c(COc2ccc(Br)cc2Cl)nc2ccccc12	3%	x	0%	104*	37*	1%
CS(=O)(=O)N(Cc1ccccc1)c1ccc(C(=O)Nc2ccccc2C(=O)O)cc1	-16%	-1%	-6%	x	1	6%
CC(C)([CH2][Sn]([CH2]C(C)(C)c1ccccc1)([CH2]C(C)(C)c1ccccc1)[O][Sn]([CH2]C(C)(C)c1ccccc1)([CH2]C(C)(C)c1ccccc1)[CH2]C(C)(C)c1ccccc1)c1ccccc1	x	3%	x	-20	-16	x
CC(C)c1nc(-c2ccc([N+](=O)[O-])cc2)cs1	x	-1%	-1%	56*	39*	-3%
O=C(O)C/C(=C\c1cc2c(cc1Br)OCO2)c1nc2ccccc2s1	14%	13%	0%	-12	20	-2%
O=C(OCC1COc2ccccc2O1)c1ccccc1F (configuration not stated)	-6%	0%	-2%	25	19*	9%
CC(C)C[C@@H](CC(=O)N[C@@H](CCC(=O)O)CC(=O)O)NC(=O)[C@@H]1CCCC[C@H]1NC(=O)C[C@H](CCCN)NC(=O)C[C@H](Cc1c[nH]c2ccccc12)NC(=O)[C@@H]1CCCC[C@H]1N	x	-19%	x	x	x	x
N#Cc1c(N2CCOCC2)nsc1-c1ccccc1	-9%	11%	-1%	75*	40*	-1%
CN(C)c1ccc(N=Nc2ccccc2C(=O)OCC(=O)NC2CCCC2)cc1	-10%	0%	-20%	26*	24*	-8%
O=C(CSc1ccc(-c2ccccc2)nn1)c1ccccc1	u	-7%	4%	60*	42*	2%
COc1ccc(-c2ncc(CN3CCN(CCC(C)C)C(CCO)C3)cn2)cc1 (configuration not stated)	2%	1%	2%	66*	33*	0%
O=C(OCc1nnc(-c2ccc(Cl)cc2)o1)c1ccc(O)cc1	-4%	6%	0%	28*	19*	4%
O=C(COC(=O)/C=C/c1cccc(C(F)(F)F)c1)NCc1ccco1	1%	x	-9%	x	x	x
O=C(NC(=S)Nc1ccc2c(c1)OCCO2)c1cccc(Br)c1	-6%	0%	-9%	74*	74*	-3%
CCc1ccc(NC(=O)c2cc(C)on2)cc1	-9%	0%	-2%	51*	28*	-13%
O=C(N/N=C/c1c(O)n(Cc2ccccc2)c(=O)c2ccccc12)c1cccnc1	-15%	-11%	-9%	-6	2	3%
CC1(C)CN=C(NCc2ccccc2Cl)S1	-10%	-5%	-6%	55*	17*	2%
CSc1ncccc1C(=O)NNC(=O)c1ccc(NS(=O)(=O)c2cccs2)cc1	7%	x	-4%	x	x	x
CC(C)NC(=S)N/N=C1\CCCCc2ccccc21	-10%	7%	-4%	-11	-8	3%
CSc1ccc(-c2nnc(NC(=O)c3ccc4c(c3)OCCO4)o2)cc1	x	x	1%	x	x	x

Bioassay records from PubChem.
